# Measurements: PubChem BioAssay (EPA / NIEHS)
# Inconclusive results are not listed. The source made the active and inactive calls. How the source made its calls, unless noted: active means hit-call score of the fitted dose curve at least 0.9, where 1 is the maximum; inactive means score below 0.9.
# Assays:
# [1] = biological target: Estrogen receptor (Homo sapiens) (UniProt P03372); test: CCTE_Deisenroth_AIME_384WELL_LUC_Active: CCTE's 384-well Estrogen Receptor Transactivation Assay with AIME metabolic competence (ERTA luciferase; metabolism positive), Deisenroth Lab (AID 2284030; active means hit-call score of the fitted dose curve at least 0.9, where 1 is the maximum)
# Sequence of Estrogen receptor (Homo sapiens) (P03372 whole entry, looked up): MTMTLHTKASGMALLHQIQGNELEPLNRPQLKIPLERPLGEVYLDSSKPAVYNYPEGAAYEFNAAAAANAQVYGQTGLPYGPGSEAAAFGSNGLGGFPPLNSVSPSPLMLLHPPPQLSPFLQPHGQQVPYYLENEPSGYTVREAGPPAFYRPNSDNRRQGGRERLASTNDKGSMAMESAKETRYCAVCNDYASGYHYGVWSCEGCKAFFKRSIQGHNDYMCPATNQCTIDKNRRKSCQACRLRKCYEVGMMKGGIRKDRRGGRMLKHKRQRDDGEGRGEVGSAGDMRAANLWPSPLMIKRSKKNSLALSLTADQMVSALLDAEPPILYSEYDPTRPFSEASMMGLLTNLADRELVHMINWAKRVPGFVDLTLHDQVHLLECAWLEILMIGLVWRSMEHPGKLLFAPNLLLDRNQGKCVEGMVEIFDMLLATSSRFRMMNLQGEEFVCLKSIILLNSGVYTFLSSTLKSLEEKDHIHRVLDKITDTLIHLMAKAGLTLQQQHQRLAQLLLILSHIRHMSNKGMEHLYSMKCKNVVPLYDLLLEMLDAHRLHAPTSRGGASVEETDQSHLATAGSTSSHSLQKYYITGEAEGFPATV
# In short: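 In this metabolism-positive format, a 2-hour exposure to alginate-immobilized rat S9 precedes a 24 hour luciferase transactivation readout in VM7Luc4E2 cells. Dosing spans 10 concentrations from 0.002 to 200 uM.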
# [2] = CCTE_Deisenroth_AIME_384WELL_CTox_Active: Cytotoxicity Assessment (CTOX) in CCTE's 384-well Estrogen Receptor Transactivation Assay with AIME metabolic competence (metabolism positive), Deisenroth Lab (AID 2284037; active means hit-call score of the fitted dose curve at least 0.9, where 1 is the maximum;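 further: activity means signal loss indicating cell death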)
# In short: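 Chemicals pre-incubated 2 hours with alginate-immobilised phenobarbital/beta-naphthoflavone-induced male Sprague Dawley rat liver S9, then conditioned medium applied 24 hour to VM7Luc4E2 cells. Viability by fluorogenic protease substrate; 10-point series 0.002 - 200 uM.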
# [3] = CCTE_Deisenroth_AIME_384WELL_CTox_Inactive: Cytotoxicity Assessment (CTOX) in CCTE's 384-well Estrogen Receptor Transactivation Assay without AIME metabolic competence (metabolism negative), Deisenroth Lab (AID 2284039; active means hit-call score of the fitted dose curve at least 0.9, where 1 is the maximum;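 further: cell viability via live-cell protease substrate cleaved to fluorescent probe; cells exposed 24 h to medium preincubated 2 h with alginate-water beads without S9; loss of fluorescence signal means loss of viability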)
# In short: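 VM7Luc4E2 cells, metabolism-negative arm: test chemicals (0.002–200 uM, 10 points) pre-incubated 2 h with alginate-water microspheres, then medium transferred to cells for 24 h. Viability read as protease-substrate cleavage to fluorescent probe; loss-of-signal, bidirectional fitting.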
# [4] = biological target: Estrogen receptor (Homo sapiens) (UniProt P03372); test: CCTE_Deisenroth_AIME_384WELL_LUC_Shift: CCTE's 384-well Estrogen Receptor Transactivation Assay with AIME metabolic competence data shift (ERTA luciferase; difference in metabolism positive and negative), Deisenroth Lab (AID 2284041);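 further: shift is response with S9 minus without S9 so positive means metabolism raised ER signal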
# In short: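 Chemicals (0.002–200 uM, 10 points) pre-incubated 2 h with alginate-encapsulated induced male Sprague Dawley rat liver S9 or S9-free, then medium applied 24 h to VM7Luc4E2 cells; luciferase. Endpoint is per-concentration difference, S9-positive minus negative.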
# [5] = CCTE_Shafer_MEA_dev_firing_rate_mean: CCTE's Neural Network Formation Assay for Mean Firing Rate, Shafer Lab (AID 2284031)
# In short: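 Rat primary cortical neurons were seeded on multielectrode arrays and treated from plating through day 12, with redosing at each feed. Spontaneous spiking was recorded four times; mean firing rate AUC was fitted downward against DMSO.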
# [6] = CCTE_Shafer_MEA_dev_per_burst_spike_percent: CCTE's Neural Network Formation Assay for Percent of Spikes in a Burst, Shafer Lab (AID 2284032)
# In short: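 Rat primary cortical neurons on 16-electrode MEA wells, dosed from plating day 0 for 12 days with renewal on DIV 5 and 9; spikes-in-bursts percentage averaged over bursting electrodes, collapsed as AUC across days 5, 7, 9, 12; loss direction versus DMSO.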
# [7] = CCTE_Shafer_MEA_dev_active_electrodes_number: CCTE's Neural Network Formation Assay for Number of Active Electrodes, Shafer Lab (AID 2284040; active means hit-call score of the fitted dose curve at least 0.9, where 1 is the maximum)
# In short: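 Primary rat cortical neurons on 16-electrode MEA wells, exposed from day 0 through day 12 with compound renewed at DIV 5 and 9 feeds. Active electrodes (mean firing ≥5 spikes/min) counted at DIV 5, 7, 9, 12; trapezoidal AUC across days, loss-of-signal versus DMSO.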
# [8] = CCTE_Shafer_MEA_dev_burst_rate: CCTE's Neural Network Formation Assay for Burst Rate, Shafer Lab (AID 2284042)
# In short: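 Primary rat cortical neurons on PEI-coated 48-well MEA plates (laminin added with cells at plating) (16 electrodes/well), exposed from plating to day 12, dosing renewed at DIV 5 and 9. Burst rate averaged over active electrodes, recorded DIV 5, 7, 9, 12, summarized as AUC; loss versus DMSO.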
# [9] = CCTE_Shafer_MEA_dev_bursting_electrodes_number: CCTE's Neural Network Formation Assay for Number of Bursting Electrodes, Shafer Lab (AID 2284043; active means hit-call score of the fitted dose curve at least 0.9, where 1 is the maximum)
# In short: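 Primary rat cortical neurons plated on 16-electrode MEA wells, exposed from day 0 with compound renewed at DIV 5 and 9. Electrodes bursting ≥1 burst per 2 min counted on days 5, 7, 9 and 12; trapezoidal AUC across days, fitted for loss versus DMSO.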
# [10] = CCTE_Shafer_MEA_dev_per_burst_interspike_interval: CCTE's Neural Network Formation Assay for Burst Interspike Interval, Shafer Lab (AID 2284044);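 further: mean spike spacing inside bursts as AUC over recordings on days 5 7 9 12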
# In short: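 Developmental network-formation MEA in primary rat cortical cultures with exposure spanning days 0–12. Within-burst ISI is averaged per well and integrated across recording days by area under the curve, with DMSO as negative control baseline.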
# [11] = CCTE_Shafer_MEA_dev_burst_duration_mean: CCTE's Neural Network Formation Assay for Mean Burst Duration, Shafer Lab (AID 2284045)
# In short: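 Primary rat cortical neurons on 48-well 16-electrode MEA plates, exposed from day 0 with renewal at DIV 5 and 9; spontaneous activity recorded on days 5, 7, 9, 12. Well-mean burst duration across bursting electrodes, collapsed as trapezoidal AUC; DMSO baseline.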
# [12] = CCTE_Shafer_MEA_dev_interburst_interval_mean: CCTE's Neural Network Formation Assay for Mean Interburst Interval, Shafer Lab (AID 2284046);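 further: well-mean interburst interval of bursting electrodes as AUC over four recording days; curve fitted for decrease in interburst interval relative to DMSO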
# In short: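 Recordings on days 5, 7, 9 and 12 give well-mean interburst interval across actively bursting electrodes, summarized as area under the curve. Cultures: rat cortical neurons, continuous exposure from day 0, compound renewed at feeds; decrease analyzed versus DMSO.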
# [13] = biological target: Estrogen receptor (Homo sapiens) (UniProt P03372); test: CCTE_Deisenroth_AIME_96WELL_LUC_Active: CCTE's 96-well Estrogen Receptor Transactivation Assay with AIME metabolic competence (ERTA luciferase; metabolism positive), Deisenroth Lab (AID 2284023; active means hit-call score of the fitted dose curve at least 0.9, where 1 is the maximum)
# In short: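 Chemicals pre-incubated 2 h with alginate-immobilized phenobarbital/beta-naphthoflavone-induced male Sprague Dawley rat liver S9, then medium transferred to VM7Luc4E2 cells for 24 h luciferase read-out. 10-point series 0.002 - 200 uM; fitted relative to 17beta-estradiol.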
# [14] = biological target: Estrogen receptor (Homo sapiens) (UniProt P03372); test: CCTE_Deisenroth_AIME_96WELL_LUC_Inactive: CCTE's 96-well Estrogen Receptor Transactivation Assay without AIME metabolic competence (ERTA luciferase; metabolism negative), Deisenroth Lab (AID 2284025; active means hit-call score of the fitted dose curve at least 0.9, where 1 is the maximum)
# In short: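 VM7Luc4E2 breast cells, luciferase read 24 h after dosing with medium pre-incubated 2 h on alginate-water lids (metabolism negative). 10-point series 0.002–200 uM, single technical replicate, n≥4; fit relative to 17beta-estradiol.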
# [15] = CCTE_Deisenroth_AIME_96WELL_CTox_Inactive: Cytotoxicity Assessment (CTOX) in CCTE's 96-well Estrogen Receptor Transactivation Assay without AIME metabolic competence (metabolism negative), Deisenroth Lab (AID 2284029; active means hit-call score of the fitted dose curve at least 0.9, where 1 is the maximum)
# In short: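 Chemicals (0.002 - 200 uM, 10 points) incubated 2 h with alginate-water microspheres (no S9), then medium moved onto VM7Luc4E2 cells for 24 h. Viability by protease-substrate cleavage to fluorescent probe; bidirectional fitting.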
# [16] = CCTE_Deisenroth_AIME_96WELL_CTox_Active: Cytotoxicity Assessment (CTOX) in CCTE's 96-well Estrogen Receptor Transactivation Assay with AIME metabolic competence (metabolism positive), Deisenroth Lab (AID 2284028; active means hit-call score of the fitted dose curve at least 0.9, where 1 is the maximum)
# In short: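 Chemicals (0.002–200 uM) were first incubated 2 h with alginate-immobilized phenobarbital/beta-naphthoflavone-induced male rat liver S9; conditioned medium then went onto VM7Luc4E2 cells for 24 h, with viability read by protease-substrate fluorescence, fitted bidirectionally.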
smiles,measurement,setting,value
CCCCCCCCC(=O)O,outcome,[1],inactive
same,outcome,[2],inactive
same,outcome,[3],inactive
same,outcome,[4],inactive
C[C@@H]1C[C@H]2[C@@H]3CCC4=CC(=O)C=C[C@]4(C)[C@@]3(F)[C@@H](O)C[C@]2(C)[C@@]1(O)C(=O)COP(=O)(O)O,outcome,[2],inactive
same,outcome,[4],inactive
ClC1=C(Cl)C(Cl)(Cl)C(Cl)=C1Cl,outcome,[1],inactive
same,outcome,[2],inactive
same,outcome,[4],inactive
CC(O)CO (stereo not drawn),outcome,[5],inactive
same,outcome,[6],inactive
same,outcome,[7],inactive
same,outcome,[8],inactive
same,outcome,[9],inactive
same,outcome,[10],inactive
same,outcome,[11],inactive
same,outcome,[12],inactive
OC1CCCCC1,outcome,[1],inactive
same,outcome,[2],inactive
same,outcome,[3],inactive
same,outcome,[4],inactive
c1ccc2c(c1)ccc1ccccc12,outcome,[13],inactive
same,AC50,[14],133 µM (active)
same,outcome,[15],inactive
same,outcome,[5],inactive
same,outcome,[6],inactive
same,outcome,[7],inactive
same,outcome,[8],inactive
same,outcome,[9],inactive
same,outcome,[10],inactive
same,outcome,[11],inactive
same,outcome,[12],inactive
COc1cc(CCC(=O)CC(=O)CCc2ccc(O)c(OC)c2)ccc1O,outcome,[14],inactive
same,AC50,[16],150 µM (active)
same,AC50,[15],164 µM (active)
CCCCC(CC)COC(=O)CCCCC(=O)OCc1ccccc1 (stereo not drawn),outcome,[1],inactive
same,outcome,[2],inactive
same,outcome,[4],inactive
COC(=O)CCCCC(=O)OC,outcome,[1],inactive
same,outcome,[4],inactive
CCCCOCCO,outcome,[1],inactive
same,outcome,[3],inactive
same,outcome,[4],inactive
CCCCCCC(=O)O,outcome,[1],inactive
same,outcome,[4],inactive
C=C(C)C(=O)OCCC(F)(F)C(F)(F)C(F)(F)C(F)(F)C(F)(F)C(F)(F)F,outcome,[5],inactive
same,outcome,[6],inactive
same,outcome,[7],inactive
same,outcome,[8],inactive
same,outcome,[9],inactive
same,outcome,[10],inactive
same,outcome,[11],inactive
same,outcome,[12],inactive
OCCC(F)(F)C(F)(F)C(F)(F)C(F)(F)C(F)(F)C(F)(F)F,outcome,[1],inactive
same,outcome,[5],inactive
same,outcome,[6],inactive
same,outcome,[2],inactive
same,outcome,[3],inactive
same,outcome,[7],inactive
same,outcome,[4],inactive
same,outcome,[8],inactive
same,outcome,[9],inactive
same,outcome,[10],inactive
same,outcome,[11],inactive
same,outcome,[12],inactive
COCC(C)OCC(C)O (stereo not drawn),outcome,[1],inactive
same,outcome,[2],inactive
same,outcome,[4],inactive
